{"source": "PubChem BioAssay (NCI)", "note": "The panel holds about 83,000 compounds, 20% with a hit somewhere; the sample as a whole holds those more often.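 Assay: single dose, 48 h. Readout: percent growth (0 = no net growth; negative = cell death). Active: <10.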 Unmarked numbers belong to inactive results. Activity calls are given as the source filed them."}
{"tested_on": "HCT-116 colon", "test": "NCI-60 one-dose screen, 48 h (100 = growth as untreated, 0 = no growth, -100 = all killed)", "settings": "10 µM unless noted"}
{"molecule": "c1ccc(OCc2nnc(-c3ccc(Oc4ccccc4)cc3)o2)cc1", "growth": "100%"}
{"molecule": "C=C1C(=O)O[C@H]2[C@H]1CC/C(COC(=O)CCC(=O)NCCOCCOCC(=O)Nc1ccc(OC)c(C(N)=O)c1O)=C\\CC[C@@]1(C)O[C@@H]21", "growth": "69.5%"}
{"molecule": "Nc1ccc(Sc2ccc([N+](=O)[O-])c3nonc23)cc1", "growth": "66.3%"}
{"molecule": "Cc1ccc(C(=O)NN2C(=O)CSC2c2cccc([N+](=O)[O-])c2)cn1", "note": "(stereo unspecified)", "growth": "99.6%"}
{"molecule": "CCOC(=O)c1[nH]c(C)c(C(=O)OCc2ccccc2C#N)c1C", "growth": "40.9%"}
{"molecule": "COc1ccc(-c2nnc(COc3ccc(Cl)cc3Cl)o2)cc1OC", "growth": "34.3%"}
{"molecule": "c1ccc2cc(C[n+]3ccn(CCCCCCCCCCCCn4cc[n+](Cc5ccc6ccccc6c5)c4)c3)ccc2c1", "growth": "-61.8% (active)"}
{"molecule": "COc1ccc(-c2nc3sc(-c4ccccc4)cn3n2)cc1", "growth": "40%"}
{"molecule": "COc1ccc(C2CC(c3ccc(Nc4nc(Nc5ccc(F)cc5)nc(Nc5ccc(Cl)cc5)n4)cc3)=NN2C(C)=O)cc1", "note": "(stereo unspecified)", "growth": "94.6%"}
{"molecule": "O=C1CN(CCN2CC(=O)N(Cc3ccccc3)C(=O)C2)CC(=O)N1Cc1ccccc1", "growth": "98.6%"}
{"molecule": "COc1ccc(-c2cc3c4c(nc5ccccc5c4c2)CC(c2cc(OC)c(OC)c(OC)c2)O3)cc1", "note": "(stereo unspecified)", "growth": "1.01% (active)"}
{"molecule": "COc1ccc(C(=O)N=Nc2c(O)n(C)c3ccccc23)cc1", "growth": "99.7%"}
{"molecule": "NC1CCN(c2nc(Nc3cccc(C(F)(F)F)c3)c3c(=O)[nH]ccc3n2)CC1", "growth": "-99.5% (active)"}
{"molecule": "CC(C)(C)NC(=O)C(OC(=O)c1cccc(Cl)c1)c1ccc(Cl)cc1", "note": "(stereo unspecified)", "growth": "74.7%"}
{"molecule": "NC(=O)C1(Nc2ccc(Br)cc2)CCCC1", "growth": "105%"}
{"molecule": "Cn1cc(-c2cc3ncnc(Nc4ccc(CC(=O)Nc5cc(C(C)(C)C)on5)cc4)c3s2)cn1", "growth": "21.8%"}
{"molecule": "O=C(Nc1ccc(Br)cc1F)c1cc(Br)ccc1O", "growth": "5.39% (active)"}
{"molecule": "COc1ccn2c(C(C)=O)cc(C(=O)c3ccc4c(c3)Sc3ccccc3N4)c2c1", "growth": "1.38% (active)"}
{"molecule": "COc1nc2ccccc2cc1-c1nc2c(cnn2-c2ccccc2)c(=O)[nH]1", "growth": "42.1%"}
{"molecule": "Cc1ccc(-c2nc(N3CCN(C(=O)Nc4ccc(Cl)c(C(F)(F)F)c4)CC3)c3ccccc3n2)cc1", "growth": "67.5%"}
{"molecule": "CCc1nnc(NC(=O)c2nnn(-c3ccccc3)c2-c2ccco2)s1", "growth": "64.2%"}
{"molecule": "O=C(Nc1ccc(I)cc1F)c1cc(I)ccc1O", "growth": "5.17% (active)"}
{"molecule": "CCCCCCNC(=O)Oc1ccc(/C(=C(\\C)c2ccc(OC)cc2)c2ccc(OCCN3CCCCC3)cc2)cc1", "growth": "34.5%"}
{"tested_on": "HCC-2998 colon", "test": "NCI-60 one-dose screen, 48 h (100 = growth as untreated, 0 = no growth, -100 = all killed)", "settings": "10 µM unless noted"}
{"molecule": "O=c1c2cc(F)ccc2sc2c(NCCCNCCO)nc3ccc(F)cc3c12", "growth": "1.69% (active)"}
{"molecule": "COc1ccc2sc3c(NCCCNCCO)nc4ccccc4c3c(=O)c2c1", "growth": "-84.3% (active)"}
{"molecule": "COc1ccc(C(=O)/C=C/c2sc(Cl)nc2Cl)cc1", "growth": "-36% (active)"}
{"molecule": "O=C(O)c1cn(C2CC2)c2cc(N3CCN(C(=O)Nc4nc(-c5ccc(Cl)cc5)cs4)CC3)c(F)cc2c1=O", "growth": "30.6%"}
{"molecule": "Cn1cc(-c2cc3ncnc(Nc4ccc(CC(=O)Nc5cc(C(C)(C)C)nn5C)cc4)c3s2)cn1", "growth": "80.8%"}
{"molecule": "O=C(Nc1ccc(Cl)cc1F)c1ccccc1O", "growth": "77.1%"}
{"molecule": "Cc1cc(Cl)ccc1NS(=O)(=O)c1ccc(-c2cnc(C3CC3)o2)cc1", "growth": "15.9%"}
{"molecule": "COc1c(B(O)O)cc(F)cc1-c1nc2ccc3[nH]ncc3c2c2c1CCCC2", "growth": "5.31% (active)"}
{"molecule": "CCCCCCN(CCCCCC)c1ccc(/C=C2/SC(=O)NC2=O)c(C)c1", "growth": "67.4%"}
{"molecule": "Cc1[nH]c(C(=O)Nc2ccc(C(=O)NCCN)cc2OC(C)C)c(Cl)c1Cl", "growth": "-41.7% (active)"}
{"molecule": "COc1cc(/C=C/c2ccccc2)cc(OC)c1", "growth": "102%"}
{"molecule": "COC(=O)c1ccc2[nH]c(O)c(C(=Nc3ccc(N(C)C(=O)CN4CCN(C)CC4)cc3)c3ccccc3)c2c1", "growth": "25.7%"}
{"molecule": "COc1cc(Nc2nc(NCCN)nc3cc[nH]c(=O)c23)cc(OC)c1", "growth": "79.3%"}
{"molecule": "O=c1c2cc(F)ccc2sc2c(NCCN3CCOCC3)nc3ccccc3c12", "growth": "59%"}
{"molecule": "O=C1c2cccc3cccc(c23)C(=O)N1Nc1nc(N2CCOCC2)nc(N2CCN(c3ccccc3)CC2)n1", "growth": "77.6%"}
{"molecule": "c1ccc(OCc2nnc(-c3ccc(Oc4ccccc4)cc3)o2)cc1", "growth": "114%"}
{"molecule": "C=C1C(=O)O[C@H]2[C@H]1CC/C(COC(=O)CCC(=O)NCCOCCOCC(=O)Nc1ccc(OC)c(C(N)=O)c1O)=C\\CC[C@@]1(C)O[C@@H]21", "growth": "112%"}
{"molecule": "Nc1ccc(Sc2ccc([N+](=O)[O-])c3nonc23)cc1", "growth": "108%"}
{"molecule": "Cc1ccc(C(=O)NN2C(=O)CSC2c2cccc([N+](=O)[O-])c2)cn1", "note": "(stereo unspecified)", "growth": "84%"}
{"molecule": "CCOC(=O)c1[nH]c(C)c(C(=O)OCc2ccccc2C#N)c1C", "growth": "64.3%"}
{"molecule": "COc1ccc(-c2nnc(COc3ccc(Cl)cc3Cl)o2)cc1OC", "growth": "95%"}
{"molecule": "c1ccc2cc(C[n+]3ccn(CCCCCCCCCCCCn4cc[n+](Cc5ccc6ccccc6c5)c4)c3)ccc2c1", "growth": "-83.4% (active)"}
{"molecule": "COc1ccc(-c2nc3sc(-c4ccccc4)cn3n2)cc1", "growth": "77.3%"}
{"molecule": "COc1ccc(C2CC(c3ccc(Nc4nc(Nc5ccc(F)cc5)nc(Nc5ccc(Cl)cc5)n4)cc3)=NN2C(C)=O)cc1", "note": "(stereo unspecified)", "growth": "99.7%"}
{"molecule": "O=C1CN(CCN2CC(=O)N(Cc3ccccc3)C(=O)C2)CC(=O)N1Cc1ccccc1", "growth": "121%"}
{"molecule": "COc1ccc(-c2cc3c4c(nc5ccccc5c4c2)CC(c2cc(OC)c(OC)c(OC)c2)O3)cc1", "note": "(stereo unspecified)", "growth": "43.1%"}
{"molecule": "COc1ccc(C(=O)N=Nc2c(O)n(C)c3ccccc23)cc1", "growth": "117%"}
{"molecule": "NC1CCN(c2nc(Nc3cccc(C(F)(F)F)c3)c3c(=O)[nH]ccc3n2)CC1", "growth": "-85.8% (active)"}
{"molecule": "CC(C)(C)NC(=O)C(OC(=O)c1cccc(Cl)c1)c1ccc(Cl)cc1", "note": "(stereo unspecified)", "growth": "107%"}
{"molecule": "NC(=O)C1(Nc2ccc(Br)cc2)CCCC1", "growth": "116%"}
{"molecule": "Cn1cc(-c2cc3ncnc(Nc4ccc(CC(=O)Nc5cc(C(C)(C)C)on5)cc4)c3s2)cn1", "growth": "99.1%"}
{"molecule": "O=C(Nc1ccc(Br)cc1F)c1cc(Br)ccc1O", "growth": "12.4%"}
{"molecule": "COc1ccn2c(C(C)=O)cc(C(=O)c3ccc4c(c3)Sc3ccccc3N4)c2c1", "growth": "21.2%"}
{"molecule": "COc1nc2ccccc2cc1-c1nc2c(cnn2-c2ccccc2)c(=O)[nH]1", "growth": "73.3%"}
{"molecule": "Cc1ccc(-c2nc(N3CCN(C(=O)Nc4ccc(Cl)c(C(F)(F)F)c4)CC3)c3ccccc3n2)cc1", "growth": "85.3%"}
{"molecule": "CCc1nnc(NC(=O)c2nnn(-c3ccccc3)c2-c2ccco2)s1", "growth": "110%"}
{"molecule": "O=C(Nc1ccc(I)cc1F)c1cc(I)ccc1O", "growth": "17.6%"}
{"molecule": "CCCCCCNC(=O)Oc1ccc(/C(=C(\\C)c2ccc(OC)cc2)c2ccc(OCCN3CCCCC3)cc2)cc1", "growth": "80.6%"}
